Source: publication PMC7862700, “An all-to-all approach to the identification of sequence-specific readers for epigenetic DNA modifications on cytosine”

Tests used:
Assay in all cases: DAPPL (digital affinity profiling via proximity ligation, sequencing); 10 mM Tris-HCl pH 7.5, 50 mM NaCl, 1 mM DTT, 4% glycerol, room temperature, 30 min; GST-TFs on glutathione beads, 16-mer random dsDNA library, 0.1% formaldehyde crosslink after washing; high values mean tight binding
FLI1 = molecular target: T1, FLI1 (Homo sapiens, UniProt Q01543 1-452); details: protein: recombinant; tags: N-terminal GST; dsDNA, one strand shown
T1 sequence: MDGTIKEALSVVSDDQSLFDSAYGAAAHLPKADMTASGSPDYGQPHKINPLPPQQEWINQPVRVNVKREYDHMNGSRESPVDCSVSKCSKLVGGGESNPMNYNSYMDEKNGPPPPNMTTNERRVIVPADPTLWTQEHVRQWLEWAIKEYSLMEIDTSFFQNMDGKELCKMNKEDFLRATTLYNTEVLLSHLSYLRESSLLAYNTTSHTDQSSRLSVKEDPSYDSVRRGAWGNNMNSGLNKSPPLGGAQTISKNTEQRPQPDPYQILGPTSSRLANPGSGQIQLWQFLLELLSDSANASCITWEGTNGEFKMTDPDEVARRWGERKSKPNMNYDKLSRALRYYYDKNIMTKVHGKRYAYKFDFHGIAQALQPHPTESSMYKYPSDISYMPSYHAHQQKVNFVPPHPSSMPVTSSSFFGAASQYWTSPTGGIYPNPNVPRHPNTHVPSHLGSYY
Procedure, shortened: (§1)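 Binding signal is given per hexamer as its read frequency for a factor divided by its frequency in the tag-only sample. GST-fused human transcription factors were expressed in yeast, captured on glutathione beads, barcoded with DNA and pooled with that sample, then incubated with 200 nmole of a 16-mer random double-stranded DNA library in Tris/NaCl/DTT/glycerol buffer for 30 min at room temperature. The pools were then washed, crosslinked, proximity-ligated, amplified by PCR and sequenced on an Illumina NextSeq500.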

ELK1 = molecular target: T2, ELK1 (Homo sapiens, UniProt P19419 1-428); details: protein: recombinant; tags: N-terminal GST; dsDNA, one strand shown
T2 sequence: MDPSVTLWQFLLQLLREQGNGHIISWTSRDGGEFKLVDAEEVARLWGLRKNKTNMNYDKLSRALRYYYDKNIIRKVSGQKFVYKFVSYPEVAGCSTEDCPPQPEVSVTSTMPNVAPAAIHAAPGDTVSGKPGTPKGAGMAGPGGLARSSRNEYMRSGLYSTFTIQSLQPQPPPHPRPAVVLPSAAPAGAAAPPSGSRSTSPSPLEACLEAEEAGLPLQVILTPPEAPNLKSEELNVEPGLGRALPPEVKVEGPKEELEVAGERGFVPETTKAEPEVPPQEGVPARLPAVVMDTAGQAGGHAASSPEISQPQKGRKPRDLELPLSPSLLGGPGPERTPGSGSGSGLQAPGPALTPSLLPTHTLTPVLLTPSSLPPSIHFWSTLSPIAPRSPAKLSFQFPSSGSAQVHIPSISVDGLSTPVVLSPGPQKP
Procedure, shortened: as §1

GABPA = molecular target: T3, GABPA (Homo sapiens, UniProt Q06546 1-454); details: protein: recombinant; tags: N-terminal GST; dsDNA, one strand shown
T3 sequence: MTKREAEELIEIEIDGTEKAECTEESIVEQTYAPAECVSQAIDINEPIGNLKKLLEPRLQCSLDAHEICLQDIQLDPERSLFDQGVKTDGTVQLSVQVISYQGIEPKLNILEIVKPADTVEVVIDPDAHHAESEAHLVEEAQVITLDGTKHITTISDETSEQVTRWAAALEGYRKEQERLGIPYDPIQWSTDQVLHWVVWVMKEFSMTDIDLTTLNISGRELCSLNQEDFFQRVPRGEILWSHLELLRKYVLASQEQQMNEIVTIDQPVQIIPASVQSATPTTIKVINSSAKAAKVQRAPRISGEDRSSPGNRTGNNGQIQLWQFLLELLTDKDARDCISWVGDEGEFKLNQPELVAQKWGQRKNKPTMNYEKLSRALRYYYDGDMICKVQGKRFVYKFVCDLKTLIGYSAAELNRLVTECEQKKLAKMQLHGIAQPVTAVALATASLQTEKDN
Procedure, shortened: as §1

ERG = molecular target: T4, ERG (Homo sapiens, UniProt P11308 1-479); details: protein: recombinant; tags: N-terminal GST; dsDNA, one strand shown
T4 sequence: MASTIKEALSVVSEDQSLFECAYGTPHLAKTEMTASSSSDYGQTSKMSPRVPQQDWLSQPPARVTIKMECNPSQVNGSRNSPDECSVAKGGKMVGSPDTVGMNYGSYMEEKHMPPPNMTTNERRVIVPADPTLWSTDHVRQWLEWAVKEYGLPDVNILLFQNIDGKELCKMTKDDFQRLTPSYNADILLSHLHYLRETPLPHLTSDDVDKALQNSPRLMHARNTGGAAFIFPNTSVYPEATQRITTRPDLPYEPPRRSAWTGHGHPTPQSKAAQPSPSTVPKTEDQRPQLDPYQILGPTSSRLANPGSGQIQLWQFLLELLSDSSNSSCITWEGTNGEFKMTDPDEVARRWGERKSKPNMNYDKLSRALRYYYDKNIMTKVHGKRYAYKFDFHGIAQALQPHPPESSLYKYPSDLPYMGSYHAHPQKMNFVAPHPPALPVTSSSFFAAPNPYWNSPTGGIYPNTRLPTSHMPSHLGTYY
Procedure, shortened: as §1

ELF1 = ELF1 (Homo sapiens, UniProt P32519 1-619); details: protein: recombinant; tags: N-terminal GST; dsDNA, one strand shown
Procedure, shortened: as §1

EHF = molecular target: T5, EHF (Homo sapiens, UniProt Q9NZC4 1-300); details: protein: recombinant; tags: N-terminal GST; dsDNA, one strand shown
T5 sequence: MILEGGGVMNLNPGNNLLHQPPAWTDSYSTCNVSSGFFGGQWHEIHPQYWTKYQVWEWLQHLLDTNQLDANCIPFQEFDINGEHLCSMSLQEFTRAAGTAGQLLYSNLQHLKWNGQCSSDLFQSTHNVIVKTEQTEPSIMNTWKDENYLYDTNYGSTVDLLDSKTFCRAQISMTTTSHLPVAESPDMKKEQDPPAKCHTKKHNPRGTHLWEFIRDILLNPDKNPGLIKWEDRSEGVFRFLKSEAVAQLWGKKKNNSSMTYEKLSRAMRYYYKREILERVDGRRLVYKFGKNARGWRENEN
Procedure, shortened: as §1

SPI1 = SPI1 (Homo sapiens, UniProt P17947 1-270); details: protein: recombinant; tags: N-terminal GST; dsDNA, one strand shown
Procedure, shortened: as §1

SPIB = SPIB (Homo sapiens, UniProt Q01892 1-262); details: protein: recombinant; tags: N-terminal GST; dsDNA, one strand shown
Procedure, shortened: as §1

ELK3 = molecular target: T6, ELK3 (Homo sapiens, UniProt P41970 1-407); details: protein: recombinant; tags: N-terminal GST; dsDNA, one strand shown
T6 sequence: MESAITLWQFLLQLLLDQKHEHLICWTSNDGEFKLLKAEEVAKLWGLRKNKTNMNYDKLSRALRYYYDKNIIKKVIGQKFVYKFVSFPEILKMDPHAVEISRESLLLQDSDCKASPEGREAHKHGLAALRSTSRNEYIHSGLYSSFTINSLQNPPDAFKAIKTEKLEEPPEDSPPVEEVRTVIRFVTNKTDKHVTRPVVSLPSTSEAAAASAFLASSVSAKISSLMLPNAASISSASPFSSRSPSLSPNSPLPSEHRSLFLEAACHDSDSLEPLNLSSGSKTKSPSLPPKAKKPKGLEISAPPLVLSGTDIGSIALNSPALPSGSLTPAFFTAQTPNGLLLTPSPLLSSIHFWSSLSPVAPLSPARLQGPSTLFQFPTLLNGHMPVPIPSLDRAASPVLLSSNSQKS
Procedure, shortened: as §1

FEV = molecular target: T7, FEV (Homo sapiens, UniProt Q99581 1-238); details: protein: recombinant; tags: N-terminal GST; dsDNA, one strand shown
T7 sequence: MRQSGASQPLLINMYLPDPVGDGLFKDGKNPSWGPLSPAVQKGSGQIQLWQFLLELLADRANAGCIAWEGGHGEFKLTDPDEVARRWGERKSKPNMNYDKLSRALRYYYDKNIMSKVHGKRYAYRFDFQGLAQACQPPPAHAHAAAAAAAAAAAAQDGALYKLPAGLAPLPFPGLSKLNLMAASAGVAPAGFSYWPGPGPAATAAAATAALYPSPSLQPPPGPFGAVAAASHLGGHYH
Procedure, shortened: as §1

ETV5 = ETV5 (Homo sapiens, UniProt P41161 1-510); details: protein: recombinant; tags: N-terminal GST; dsDNA, one strand shown
Procedure, shortened: as §1

HSF1 = HSF1 (Homo sapiens, UniProt Q00613 1-529); details: protein: recombinant; tags: N-terminal GST; chain copies: 3; dsDNA, one strand shown
Procedure, shortened: as §1

SPIC = molecular target: T8, SPIC (Homo sapiens, UniProt Q8N5J4 1-248); details: protein: recombinant; tags: N-terminal GST; dsDNA, one strand shown
T8 sequence: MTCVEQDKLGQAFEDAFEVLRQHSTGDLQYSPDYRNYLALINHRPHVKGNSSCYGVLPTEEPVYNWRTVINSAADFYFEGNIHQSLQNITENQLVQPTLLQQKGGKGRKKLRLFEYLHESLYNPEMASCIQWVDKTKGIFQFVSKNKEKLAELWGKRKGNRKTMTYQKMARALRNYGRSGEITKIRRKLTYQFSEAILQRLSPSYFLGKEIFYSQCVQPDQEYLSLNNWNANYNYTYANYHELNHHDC
Procedure, shortened: as §1

ELF4 = ELF4 (Homo sapiens, UniProt Q99607 1-663); details: protein: recombinant; tags: N-terminal GST; dsDNA, one strand shown
Procedure, shortened: as §1

ELK4 = molecular target: T9, ELK4 (Homo sapiens, UniProt P28324-2 1-405); details: protein: recombinant; tags: N-terminal GST; dsDNA, one strand shown
T9 sequence: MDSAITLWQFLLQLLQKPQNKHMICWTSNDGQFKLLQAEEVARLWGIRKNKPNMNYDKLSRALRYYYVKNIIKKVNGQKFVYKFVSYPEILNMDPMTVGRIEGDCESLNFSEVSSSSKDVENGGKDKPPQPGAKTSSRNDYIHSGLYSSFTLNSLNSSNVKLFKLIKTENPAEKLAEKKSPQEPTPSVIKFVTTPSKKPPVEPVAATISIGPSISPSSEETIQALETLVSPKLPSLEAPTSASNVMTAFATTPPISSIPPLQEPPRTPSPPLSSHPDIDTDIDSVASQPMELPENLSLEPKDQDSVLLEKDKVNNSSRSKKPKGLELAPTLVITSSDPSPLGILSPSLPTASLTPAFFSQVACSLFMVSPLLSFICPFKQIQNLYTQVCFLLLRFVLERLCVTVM
Procedure, shortened: as §1

ETV2 = molecular target: T10, ETV2 (Homo sapiens, UniProt O00321 1-342); details: protein: recombinant; tags: N-terminal GST; dsDNA, one strand shown
T10 sequence: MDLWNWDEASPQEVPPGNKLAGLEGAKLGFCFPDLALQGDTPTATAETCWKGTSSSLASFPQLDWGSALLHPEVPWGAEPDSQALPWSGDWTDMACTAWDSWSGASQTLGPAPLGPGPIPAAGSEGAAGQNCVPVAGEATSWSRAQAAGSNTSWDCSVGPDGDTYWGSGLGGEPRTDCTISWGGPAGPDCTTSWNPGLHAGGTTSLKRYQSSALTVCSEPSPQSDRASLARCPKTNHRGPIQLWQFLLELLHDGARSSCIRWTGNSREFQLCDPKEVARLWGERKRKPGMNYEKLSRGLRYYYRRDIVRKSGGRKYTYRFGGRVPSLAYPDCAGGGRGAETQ
Procedure, shortened: as §1

ELF3 = molecular target: T11, ELF3 (Homo sapiens, UniProt P78545 1-371); details: protein: recombinant; tags: N-terminal GST; dsDNA, one strand shown
T11 sequence: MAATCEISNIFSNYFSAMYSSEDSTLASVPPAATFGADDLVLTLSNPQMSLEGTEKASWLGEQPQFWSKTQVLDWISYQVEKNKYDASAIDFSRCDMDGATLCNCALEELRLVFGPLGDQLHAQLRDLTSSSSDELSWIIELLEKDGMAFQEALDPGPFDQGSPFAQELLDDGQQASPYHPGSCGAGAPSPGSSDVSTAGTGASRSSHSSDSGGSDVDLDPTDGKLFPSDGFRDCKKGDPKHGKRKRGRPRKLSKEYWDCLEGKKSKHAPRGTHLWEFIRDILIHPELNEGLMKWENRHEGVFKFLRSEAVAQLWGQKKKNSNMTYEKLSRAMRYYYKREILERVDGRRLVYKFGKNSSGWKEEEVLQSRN
Procedure, shortened: as §1

CRX = CRX (Homo sapiens, UniProt O43186 1-299); details: protein: recombinant; tags: N-terminal GST; dsDNA, one strand shown
Procedure, shortened: as §1

ETV1 = ETV1 (Homo sapiens, UniProt P50549 1-477); details: protein: recombinant; tags: N-terminal GST; dsDNA, one strand shown
Procedure, shortened: as §1

Chain of HSF1 (Q00613 whole entry): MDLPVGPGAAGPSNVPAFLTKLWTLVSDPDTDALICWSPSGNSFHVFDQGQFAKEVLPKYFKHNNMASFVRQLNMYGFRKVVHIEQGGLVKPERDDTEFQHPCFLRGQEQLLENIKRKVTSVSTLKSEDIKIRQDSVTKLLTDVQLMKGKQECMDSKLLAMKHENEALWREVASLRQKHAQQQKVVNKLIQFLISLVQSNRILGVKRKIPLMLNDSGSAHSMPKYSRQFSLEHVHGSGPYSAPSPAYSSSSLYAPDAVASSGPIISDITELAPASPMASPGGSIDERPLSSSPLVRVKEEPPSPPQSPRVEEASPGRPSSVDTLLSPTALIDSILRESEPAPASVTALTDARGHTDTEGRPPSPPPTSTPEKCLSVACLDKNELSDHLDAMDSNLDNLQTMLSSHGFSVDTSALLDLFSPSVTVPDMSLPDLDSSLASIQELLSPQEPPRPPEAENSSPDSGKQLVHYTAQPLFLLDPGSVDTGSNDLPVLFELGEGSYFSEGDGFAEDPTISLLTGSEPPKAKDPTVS
Chain of ETV1 (P50549 whole entry): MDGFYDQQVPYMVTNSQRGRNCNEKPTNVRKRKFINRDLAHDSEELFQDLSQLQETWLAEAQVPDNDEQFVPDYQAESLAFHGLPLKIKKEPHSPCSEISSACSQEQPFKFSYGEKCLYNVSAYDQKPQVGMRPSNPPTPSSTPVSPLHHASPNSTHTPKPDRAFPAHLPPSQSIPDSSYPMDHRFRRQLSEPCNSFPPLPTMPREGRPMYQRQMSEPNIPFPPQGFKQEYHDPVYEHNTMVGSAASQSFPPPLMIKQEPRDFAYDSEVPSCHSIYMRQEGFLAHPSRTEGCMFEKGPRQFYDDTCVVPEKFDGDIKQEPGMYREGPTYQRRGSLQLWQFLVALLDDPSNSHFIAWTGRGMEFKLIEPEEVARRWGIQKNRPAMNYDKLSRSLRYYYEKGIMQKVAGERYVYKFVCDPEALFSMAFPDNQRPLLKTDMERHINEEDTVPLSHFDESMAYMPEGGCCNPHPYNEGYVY
Chain of ELF4 (Q99607 whole entry): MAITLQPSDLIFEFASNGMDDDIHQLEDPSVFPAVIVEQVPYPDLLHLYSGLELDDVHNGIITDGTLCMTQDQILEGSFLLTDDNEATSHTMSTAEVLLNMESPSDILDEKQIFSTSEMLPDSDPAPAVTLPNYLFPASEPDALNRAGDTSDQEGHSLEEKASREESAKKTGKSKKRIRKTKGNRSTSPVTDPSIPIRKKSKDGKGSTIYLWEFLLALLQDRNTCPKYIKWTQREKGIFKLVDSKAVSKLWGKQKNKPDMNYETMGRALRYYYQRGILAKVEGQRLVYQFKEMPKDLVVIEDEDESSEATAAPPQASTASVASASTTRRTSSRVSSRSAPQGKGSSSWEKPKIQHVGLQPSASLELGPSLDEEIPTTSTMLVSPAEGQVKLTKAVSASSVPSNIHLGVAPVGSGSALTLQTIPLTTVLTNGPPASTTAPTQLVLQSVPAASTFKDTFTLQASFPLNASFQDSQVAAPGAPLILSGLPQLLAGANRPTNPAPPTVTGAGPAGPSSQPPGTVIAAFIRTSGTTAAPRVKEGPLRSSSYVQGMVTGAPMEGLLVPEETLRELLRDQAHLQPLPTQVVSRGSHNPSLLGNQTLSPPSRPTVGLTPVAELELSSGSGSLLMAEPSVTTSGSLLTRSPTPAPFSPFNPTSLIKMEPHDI
Chain of SPIB (Q01892 whole entry): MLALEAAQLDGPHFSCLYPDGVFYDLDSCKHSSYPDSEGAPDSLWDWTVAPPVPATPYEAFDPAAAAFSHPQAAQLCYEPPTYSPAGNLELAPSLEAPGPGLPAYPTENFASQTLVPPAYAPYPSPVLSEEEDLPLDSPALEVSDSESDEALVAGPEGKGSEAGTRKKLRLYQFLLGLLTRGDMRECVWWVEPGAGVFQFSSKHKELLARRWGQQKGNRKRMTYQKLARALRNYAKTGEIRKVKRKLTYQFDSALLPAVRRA
Chain of ELF1 (P32519 whole entry): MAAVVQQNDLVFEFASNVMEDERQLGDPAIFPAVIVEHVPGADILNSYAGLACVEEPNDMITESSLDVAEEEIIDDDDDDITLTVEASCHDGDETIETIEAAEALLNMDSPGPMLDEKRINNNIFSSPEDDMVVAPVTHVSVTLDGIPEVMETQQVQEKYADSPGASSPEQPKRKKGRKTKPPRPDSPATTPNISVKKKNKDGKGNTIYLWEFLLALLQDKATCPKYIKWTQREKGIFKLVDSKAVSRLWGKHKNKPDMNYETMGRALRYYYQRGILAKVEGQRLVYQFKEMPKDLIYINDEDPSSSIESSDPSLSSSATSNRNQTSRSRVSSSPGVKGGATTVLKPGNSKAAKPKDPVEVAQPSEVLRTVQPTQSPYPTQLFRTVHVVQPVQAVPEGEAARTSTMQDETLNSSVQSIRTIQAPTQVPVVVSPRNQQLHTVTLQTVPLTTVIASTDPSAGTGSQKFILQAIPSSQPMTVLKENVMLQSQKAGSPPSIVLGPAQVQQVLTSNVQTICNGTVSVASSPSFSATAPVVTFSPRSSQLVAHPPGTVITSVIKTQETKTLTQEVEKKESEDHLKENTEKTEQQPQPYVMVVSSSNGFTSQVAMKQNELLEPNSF
Chain of CRX (O43186 whole entry): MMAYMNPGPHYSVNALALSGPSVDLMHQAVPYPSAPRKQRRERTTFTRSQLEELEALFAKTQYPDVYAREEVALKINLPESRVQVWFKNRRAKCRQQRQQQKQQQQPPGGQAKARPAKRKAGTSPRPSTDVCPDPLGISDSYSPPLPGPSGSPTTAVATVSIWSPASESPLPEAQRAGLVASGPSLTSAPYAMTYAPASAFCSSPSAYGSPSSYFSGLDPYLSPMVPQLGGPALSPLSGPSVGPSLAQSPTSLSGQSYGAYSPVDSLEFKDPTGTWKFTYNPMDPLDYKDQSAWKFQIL
Chain of ETV5 (P41161 whole entry): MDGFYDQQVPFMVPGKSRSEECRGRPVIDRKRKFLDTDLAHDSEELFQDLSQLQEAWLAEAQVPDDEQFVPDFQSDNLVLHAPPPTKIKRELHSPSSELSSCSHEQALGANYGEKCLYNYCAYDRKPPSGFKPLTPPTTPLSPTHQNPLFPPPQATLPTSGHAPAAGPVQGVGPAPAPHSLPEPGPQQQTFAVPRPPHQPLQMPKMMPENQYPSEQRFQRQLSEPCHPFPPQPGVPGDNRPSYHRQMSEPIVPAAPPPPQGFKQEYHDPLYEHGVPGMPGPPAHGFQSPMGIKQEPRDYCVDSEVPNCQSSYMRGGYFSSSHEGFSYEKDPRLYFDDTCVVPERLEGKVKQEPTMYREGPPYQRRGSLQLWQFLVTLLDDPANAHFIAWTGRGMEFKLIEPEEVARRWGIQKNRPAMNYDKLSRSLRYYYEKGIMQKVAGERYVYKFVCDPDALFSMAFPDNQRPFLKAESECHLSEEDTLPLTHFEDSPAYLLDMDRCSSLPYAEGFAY

Sequence: CCTATG
- binding signal (FLI1): 1.14 fold enrichment (6-mer frequency, TF over GST control)
- binding signal (ELK1): 1.31 fold enrichment (6-mer frequency, TF over GST control)
- binding signal (GABPA): 1.31 fold enrichment (6-mer frequency, TF over GST control)
- binding signal (ERG): 1.14 fold enrichment (6-mer frequency, TF over GST control)
- binding signal (ELF1): 1.27 fold enrichment (6-mer frequency, TF over GST control)
- binding signal (EHF): 1.14 fold enrichment (6-mer frequency, TF over GST control)
- binding signal (SPI1): 1.21 fold enrichment (6-mer frequency, TF over GST control)
- binding signal (SPIB): 1.19 fold enrichment (6-mer frequency, TF over GST control)
- binding signal (ELK3): 1.18 fold enrichment (6-mer frequency, TF over GST control)
- binding signal (FEV): 1.17 fold enrichment (6-mer frequency, TF over GST control)
- binding signal (ETV5): 1.28 fold enrichment (6-mer frequency, TF over GST control)
- binding signal (HSF1): 1.05 fold enrichment (6-mer frequency, TF over GST control)
- binding signal (SPIC): 1.1 fold enrichment (6-mer frequency, TF over GST control)
- binding signal (ELF4): 1.3 fold enrichment (6-mer frequency, TF over GST control)
- binding signal (ELK4): 1.35 fold enrichment (6-mer frequency, TF over GST control)
- binding signal (ETV2): 1.25 fold enrichment (6-mer frequency, TF over GST control)
- binding signal (ELF3): 1.52 fold enrichment (6-mer frequency, TF over GST control)
- binding signal (CRX): 1.02 fold enrichment (6-mer frequency, TF over GST control)
- binding signal (ETV1): 1.24 fold enrichment (6-mer frequency, TF over GST control)
